Results reported in ChEMBL document CHEMBL4513216, “Probing the Open Global Health Chemical Diversity Library for Multistage-Active Starting Points for Next-Generation Antimalarials” (ACS Infect Dis, 2020).
Screen size: about 69,000 compounds; about 8,600 (12%) showed an effect of 50% or more. The sample holds strong results, similar compounds and a random draw of the others, so the mix is not that of the screen.

These molecules were tested on Plasmodium berghei (assay: Screen against P. berghei liver stage (PbLuc), transformed with Luciferase, at 10uM). Conditions: tested at 10 uM.
Assay type: functional, HepG2
`Cc1ccc(-n2nc(C)c3c(C)cc(OCC(=O)NC(C)C)nc32)cc1` gave an INHIBITION of 2.55%.
`CC(CN1CCCC1=O)NC(=O)c1cc(=O)[nH]c2ccc(Cl)cc12` (configuration not stated) gave an INHIBITION of 35.4%.
For `Cc1cc(C)n(CC(=O)N(C)Cc2csc(-c3cccs3)n2)c(=O)n1`, the INHIBITION was 38.5%.
Work on `CCn1cc(NC(=O)C(C)n2ncc(Cl)c2C)c(C(=O)OC)n1` (configuration not stated) yielded an INHIBITION of 6.83%.
With `CCCc1n[nH]c(C2CN(C(=O)c3n[nH]c4ccccc34)CCO2)n1` (configuration not stated) the INHIBITION was 21%.
For `Cc1n[nH]c(C)c1C1COCCN1C(=O)c1ccc2c(c1)CCO2` (configuration not stated), the INHIBITION was 32.125%.
Molecule `CC(=O)Nc1ccc(S(=O)(=O)N2CCOC(Cn3ccnc3)C2)cc1` (configuration not stated) has an INHIBITION of -36.4%.
For `Cc1cc(C)n(CC2CN(Cc3ccc(C(N)=O)cc3)CCO2)n1` (configuration not stated), the INHIBITION was 46.1%.
`CC(=O)N1CCCN(C(=O)C(C)n2cncn2)CC1` (configuration not stated) showed an INHIBITION of 10%.
Molecule `Fc1ccc(CN2CCn3cc(Cn4cccn4)nc3C2)cc1` has an INHIBITION of -53.6%.
`Cc1nn2c(N3CCC(C(N)=O)CC3)cc(-c3ccccc3)nc2c1C` was tested, and the INHIBITION was 61.3%.
With `CN1CCC(Cc2cccc(-c3cc(F)ccc3C(=O)O)n2)CC1` the INHIBITION was 23.4%.
In the case of `CN1CCCC(NC(=O)c2ccc(C(=O)c3cc[nH]c3)cc2)C1` (configuration not stated), the INHIBITION is reported as 44.2%.
`CCC1c2cccn2CCN1S(=O)(=O)N1CCOCC1` (configuration not stated) showed an INHIBITION of 31.2%.
With `CN(C)c1ccc(CNC2=NCCCN2)cc1` the INHIBITION was 75.8%.
For `Cc1cnn(CCNCC(O)COc2ccc(C#N)cc2)c1` (configuration not stated), the INHIBITION was 26.3%.
`CCc1nnc2n1CCN(Cc1nc3c(F)cccc3[nH]1)C2` gave an INHIBITION of 58.1%.
Molecule `O=S(=O)(N1CCCC1)N1CCc2sccc2C1` has an INHIBITION of 82.4%.
`CC(C)OCCCNC(=O)C1CCCN(c2ccc3nncn3n2)C1` (configuration not stated) was tested, and the INHIBITION was 32.3%.
Molecule `CN1CC(=O)N(c2cccc(F)c2)CC12CCN(CCO)C2` (configuration not stated) has an INHIBITION of 21.8%.
With `COC(=O)COc1ccc(-c2noc(C3CCCO3)n2)cc1` (configuration not stated) the INHIBITION was 8.59%.
With `COCCC(=O)N1CCC(c2nc(O)cc(-c3ccncc3)n2)C1` (configuration not stated) the INHIBITION was -0.902%.
`COCC(=O)N1CCO[C@H]2[C@H](OCc3cccnc3)CC[C@@H]21` was tested, and the INHIBITION was -15.7%.
For `CCC(C)N(Cc1c[nH]c(C)n1)Cc1ccccc1Cl` (configuration not stated), the INHIBITION was 41%.
With `CC(C)c1cncnc1N1CC[C@H](N2CCOCC2)[C@H](CCCO)C1` the INHIBITION was 30.5%.
With `Cc1cc(C)n(CC2CN(CC(=O)NC3CCCCC3)CCO2)n1` (configuration not stated) the INHIBITION was 8.64%.
In the case of `Cn1cc(C2CCCN2Cc2csc(C3CCCC3)n2)cn1` (configuration not stated), the INHIBITION is reported as 42%.
`COCCNC(=O)c1cc(C(C)C)nc(N2CCCCC2)n1` showed an INHIBITION of 52.4%.
Molecule `CCn1nc(C)c(CNC(=O)c2nnc3ccc(Cl)cc3n2)c1C` has an INHIBITION of 73.1%.
Work on `O=c1cc(N2CCCC2)cnn1CC(F)F` yielded an INHIBITION of 73.2%.
`COc1ccccc1NC(=O)NCc1nnc(SC)n1C` showed an INHIBITION of 8.125%.
For `COc1cc(F)ccc1C(C(=O)O)N(C)CCN1CCCC1` (configuration not stated), the INHIBITION was 40.9%.
`OC[C@H]1CN(C2Cc3ccccc3C2)C[C@H]1CN1CCC(O)CC1` showed an INHIBITION of 29.4%.
Work on `CN1CCC(N(C)CCC(=O)N2CCN(Cc3cccc(F)c3)CC2)C1` (configuration not stated) yielded an INHIBITION of -0.991%.
In the case of `Cc1ccnc(N2CCC(C(N)=O)CC2)n1`, the INHIBITION is reported as 63.4%.
Work on `COc1cccc(OCCCc2cc(C#N)ccn2)c1` yielded an INHIBITION of 55.6%.
`Cc1nn(C)c(C)c1-c1ccc(=O)n(C(C)C(=O)NC2CCCCC2)n1` (configuration not stated) showed an INHIBITION of 47.6%.
In the case of `Cc1nc(C)c(C(=O)N2CCc3cc(F)ccc3C2C)o1` (configuration not stated), the INHIBITION is reported as 52.6%.
Work on `CC(CCn1cccn1)Nc1ccc(-c2nccn2C)nn1` (configuration not stated) yielded an INHIBITION of 48.5%.
`CCc1cnc(C)nc1N(C)CCCc1cnn(C)c1` was tested, and the INHIBITION was 8.31%.
`O=C(NCCSC1CCCC1)c1cc(Cl)ccn1` was tested, and the INHIBITION was -45%.
With `Cc1ccc(N2CCCC(NCCS(C)(=O)=O)C2)nn1` (configuration not stated) the INHIBITION was 64.4%.
In the case of `Cc1cc(C[C@@H]2CCC[C@H]2NCc2ccccc2F)on1`, the INHIBITION is reported as 75.3%.
In the case of `Cc1nc(CN2CCC(NS(C)(=O)=O)CC2)co1`, the INHIBITION is reported as 34%.
With `O=C(CN1CCCCCC1)NCc1ccc2[nH]c(=O)[nH]c2c1` the INHIBITION was -20.1%.
In the case of `O=C(CNCCn1cccn1)NCC1(c2ccccc2)CC1`, the INHIBITION is reported as 8.48%.
Molecule `CCc1nc(CN2CCCN(C(=O)CC(C)OC)CC2)cs1` (configuration not stated) has an INHIBITION of 43.3%.
For `CNc1nc(C2CCCN(C(=O)C(C)C)C2)nc2c1CN(C)CC2` (configuration not stated), the INHIBITION was 12.3%.
In the case of `COc1ccccc1CN(C)C(=O)CN1CC(n2nc(C)cc2C)C1`, the INHIBITION is reported as 89.4%.
`CC(C)c1cc(C(=O)NCC2CCCN(C(C)C)C2)n(C)n1` (configuration not stated) gave an INHIBITION of 34.1%.
`Cc1nnc(CNC(C)c2cc(C)c(F)c(C)c2)s1` (configuration not stated) showed an INHIBITION of 36.2%.
Molecule `Cc1cc(NCCNS(=O)(=O)c2cn(C)nc2C)c2ccccc2n1` has an INHIBITION of -5.8%.
Work on `O=C(N1CCCC1)N1Cc2nccn2CC(Cn2ncccc2=O)C1` (configuration not stated) yielded an INHIBITION of 32.2%.
Molecule `CCCc1noc(CCC(=O)N2CCCC2c2cccc(OC)c2)n1` (configuration not stated) has an INHIBITION of -34%.
With `Cc1oncc1C(=O)N[C@@H]1CN(Cc2ccoc2)C[C@@H]2CCCO[C@@H]21` the INHIBITION was 43%.
With `CCCn1c(C)c(CC(=O)NC(C)CO)c2c1CC(C)(C)CC2=O` (configuration not stated) the INHIBITION was 18.6%.
For `CNCC1CCC(c2cc(CN(C)C(=O)c3cnccn3)n(C)n2)CC1` (configuration not stated), the INHIBITION was 25.8%.
For `CC1=N[C@@]2(CC[C@@H]3CN(C(=O)NCCc4ccccc4)C[C@@H]32)C(=O)N1`, the INHIBITION was 13.6%.
`Cc1ccc(CN(Cc2ccncc2)C2CC(C)(C)NC(C)(C)C2)o1` showed an INHIBITION of 7.05%.
In the case of `CCOC[C@@]12CCC[C@@H]1CN(C(=O)COc1ccccc1OC)C2`, the INHIBITION is reported as 10.4%.
`CC(C)n1ncc2c1NC(=O)CC21C(=O)Nc2c(Cl)cc(Br)cc21` (configuration not stated) was tested, and the INHIBITION was -23.7%.
In the case of `CN(C)CC1CN(Cc2ccsc2)Cc2nccn2C1` (configuration not stated), the INHIBITION is reported as 31.8%.
`O=C([C@H]1C[C@H]2OCC[C@H]2N(Cc2cccnc2)C1)N1CCCO1` was tested, and the INHIBITION was 38.1%.
`Cc1cc(C(=O)CN2C(=O)c3ccccc3CS2(=O)=O)c(C)[nH]1` was tested, and the INHIBITION was 56.4%.
`CSc1nccc(N2CCC3(CCCN(Cc4cccc(C)c4)C3)C2)n1` (configuration not stated) gave an INHIBITION of 69.9%.
`Cc1cc2ncn(C[C@]3(O)CCCN4CCCC[C@@H]43)c2cc1C` was tested, and the INHIBITION was 49.4%.
For `CN1CCOC(C(=O)Nc2ccc3c(c2)nc(C(C)(C)C)n3C)C1` (configuration not stated), the INHIBITION was 93.9%.
`O=C(Nc1nc2c(s1)CN(S(=O)(=O)C1CC1)CC2)c1ccc(=O)[nH]c1` was tested, and the INHIBITION was 31.9%.
`NC(=O)CSc1ccccc1NC(=O)C1CCCCC1` showed an INHIBITION of 21.1%.
In the case of `CN(Cc1cccnc1)c1nc(-c2ccccn2)nc2c1CCNCC2`, the INHIBITION is reported as -10.8%.
`Cn1ncc(-c2cc(-c3cccc(O)c3)nc(N)c2C#N)c1C1CC1` showed an INHIBITION of 80%.
With `CC(C)c1ocnc1C(=O)NC1(c2cccc(F)c2)CCOCC1` the INHIBITION was 60.3%.
For `CCN(C(=O)COC)C(c1ccc(Cl)cc1)c1ccccn1` (configuration not stated), the INHIBITION was 44.9%.
In the case of `CCC1CN(CCCNS(C)(=O)=O)c2ccccc2O1` (configuration not stated), the INHIBITION is reported as 50.1%.
`CC(C)CCOCCNC(=O)Nc1ccc(F)c(C(N)=O)c1` gave an INHIBITION of -25.9%.
With `Cn1c2c(ccc1=O)CC(NS(C)(=O)=O)CC2` (configuration not stated) the INHIBITION was 45.5%.
With `Cc1cccc(CN2CC[C@@H]3[C@@H]2CCN3C(=O)c2cc(C)oc2C)n1` the INHIBITION was -6.23%.
For `Cc1ccc(C(=O)N2CC[C@H]3[C@@H]2CCC(=O)N3c2ccccc2)cn1`, the INHIBITION was 16.8%.
With `COCc1cc(N2CCOC(c3ccc(F)cc3)C2)ncn1` (configuration not stated) the INHIBITION was 38.3%.
For `Cc1cc(C)cc(C(=O)NCc2ncnn2C)c1`, the INHIBITION was 57.2%.
In the case of `Cc1ccc(S(=O)(=O)NC[C@H]2OC[C@@H](NCc3ccccn3)[C@@H]2O)cc1`, the INHIBITION is reported as 38.9%.
In the case of `Cc1cc(NC(=O)Cn2ncc(Br)c2C)no1`, the INHIBITION is reported as 15.9%.
With `O=C(CC1CC1)NCc1cn2c(n1)CN(Cc1nccs1)CC2` the INHIBITION was 33.4%.
`Cc1ccc(N2CCCc3sc(C(=O)NCCC#N)nc32)nn1` gave an INHIBITION of 35.8%.
In the case of `O=C([C@H]1C[C@@H]2CCN(C3CCOCC3)C[C@H]2O1)N1CCCC1`, the INHIBITION is reported as 51%.
`Cc1cncc(C(=O)N2CCCC(O)(CN(C)C)CC2)c1` (configuration not stated) gave an INHIBITION of -5.78%.
Work on `N#Cc1c2n(c3c(N)ncnc13)CCCCC2` yielded an INHIBITION of 44.4%.
`COc1cccc(CN2CC(O)CN(C(=O)C(C)(C)C)CC2=O)c1OC` (configuration not stated) was tested, and the INHIBITION was 58.5%.
Work on `O=C(NCCCn1cccn1)NCC(c1ccco1)N1CCCC1` (configuration not stated) yielded an INHIBITION of -49.5%.
For `CC(C)c1ncc2c(n1)CN(Cc1nc(-c3ccccn3)no1)CC2`, the INHIBITION was 28.8%.
For `Cc1nc(Nc2nccs2)cc(C2CCCN2)n1` (configuration not stated), the INHIBITION was 5.05%.
With `CCOCC1c2c(ncn2C(C)C)CCN1C(C)C` (configuration not stated) the INHIBITION was 10.5%.
In the case of `CC(C)Oc1cccc(F)c1C(C(=O)O)N(C)Cc1ccon1` (configuration not stated), the INHIBITION is reported as 71.2%.
`CN(C)c1cc2c(nn1)CCN(C(=O)c1cc3c(s1)CCCC3)C2` gave an INHIBITION of -2.13%.
Molecule `CC(=O)N[C@H]1CCO[C@@H](c2cccc(NC(=O)c3cccc(F)c3)c2)C1` has an INHIBITION of 6.74%.
In the case of `O=C(Nc1cnn(CC(F)F)c1)c1cccc(-n2cnnn2)c1`, the INHIBITION is reported as 20.6%.
`CCc1ccccc1NC(=O)CCc1cnn(C)c1` showed an INHIBITION of 34.2%.
`COCCNc1ccc(CNCc2cnc3nc(C)cc(C)n23)cc1` was tested, and the INHIBITION was -45.7%.
For `Cc1cccc(-n2cc(CN3CCN(C)[C@@H]4CS(=O)(=O)C[C@@H]43)cn2)c1`, the INHIBITION was 4.41%.
For `O=C(Nc1cccnc1)NC1(c2cccc(F)c2)CC1`, the INHIBITION was -2.39%.
In the case of `CCOc1ccnc(N2CCN(C(=O)c3cn[nH]c3C)CC2)n1`, the INHIBITION is reported as -11.4%.
Molecule `CC(C)(C)n1cc(NCc2cscn2)cn1` has an INHIBITION of 29.4%.
